Assay results: PubChem BioAssay AID1159580 (chemical genetic matrix, 2015)
Where “and” joins values, the source holds several entries; their conditions need not be identical. Equal values may be shown once. About 2,000 (36%) of roughly 5,500 compounds were called active. Roughly 18% stayed inconclusive and do not appear here. Cut-off read from the data, not from the text of the source: active = normalized growth mostly below about 0.91 (no sharp cut-off); inconclusive = no clear call, values can overlap the other calls; inactive = mostly above about 0.92. The list shows a part of the results.

Experiment: chemical genetic growth profiling, strain panel (AID 1159580);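 note: tested at 20 µM; growth read once vehicle control cultures reached saturation at 30 °C; 1 = growth at the plate median or of vehicle wells; lower values mean less growth of the strain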
Settings: S. cerevisiae deletion strains, growth OD

Measured: normalized growth

CC(N=C(NC#N)Nc1ccncc1)C(C)(C)C (configuration not stated)
inactive: locus YAL013W, strain DEP1, active compounds read low 1.01 | locus YAL021C, strain ccr4, active compounds read low 0.988 | locus YAL026C, strain drs2, active compounds read low 0.997 | locus YAL030W, strain snc1, active compounds read low 0.988 | locus YAL040C, strain CLN3, active compounds read low 0.983 | locus YBL061C, strain skt5, active compounds read low 0.986 | locus YBR009C, strain hhf1, active compounds read low 1.01 | locus YBR021W, strain FUR4, active compounds read low 1.02 | locus YBR023C, strain chs3, active compounds read low 0.98 | locus YBR171W, strain sec66, active compounds read low 0.958 | locus YBR229C, strain ROT2, active compounds read low 1.01 | locus YBR231C, strain swc5, active compounds read low 0.953 | locus YBR279W, strain paf1, active compounds read low 0.994 | locus YCL011C, strain gbp2, active compounds read low 0.989 | locus YCL016C, strain dcc1, active compounds read low 1.02 | locus YCL029C, strain bik1, active compounds read low 1.04 | locus YCL061C, strain MRC1 (second series), active compounds read low 0.999 | locus YCL061C, strain MRC1, active compounds read low 0.951 | locus YCL069W, strain vba3, active compounds read low 0.989 | locus YCR088W, strain abp1, active compounds read low 0.98 | locus YDL005C, strain med2, active compounds read low 0.988 | locus YDL035C, strain GPR1, active compounds read low 0.999 | locus YDL040C, strain nat1, active compounds read low 0.979 | locus YDL074C, strain BRE1, active compounds read low 1.05 | locus YDL101C, strain DUN1, active compounds read low 1.01 | locus YDL134C, strain PPH21, active compounds read low 1.01 | locus YDL185W, strain tfp1, active compounds read low 1.02 | locus YDL192W, strain arf1, active compounds read low 1.01 | locus YDR001C, strain nth1, active compounds read low 0.963 | locus YDR069C, strain doa4, active compounds read low 0.949 | locus YDR101C, strain arx1, active compounds read low 1.01 | locus YDR137W, strain rgp1, active compounds read low 0.97 | locus YDR150W, strain NUM1, active compounds read low 1.02 and 1 | locus YDR159W, strain sac3, active compounds read low 1.01 | locus YDR162C, strain NBP2, active compounds read low 1.01 | locus YDR195W, strain ref2 0.895 | locus YDR297W, strain sur2, active compounds read low 0.971 | locus YDR318W, strain mcm21, active compounds read low 1.02 | locus YDR334W, strain swr1, active compounds read low 0.949 | locus YDR335W, strain msn5, active compounds read low 0.972 | locus YDR363W, strain ESC2, active compounds read low 0.904 | locus YDR388W, active compounds read low 1.02 | locus YDR392W, strain spt3, active compounds read low 1.04 | locus YDR502C, strain sam2, active compounds read low 1.01 | locus YEL003W, strain gim4, active compounds read low 0.967 | locus YEL037C, strain rad23, active compounds read low 0.998 | locus YEL061C, strain CIN8 (second series), active compounds read low 0.974 | locus YEL061C, strain CIN8, active compounds read low 1.01 | locus YER002W, strain NOP16, active compounds read low 1 | locus YER015W, strain faa2, active compounds read low 0.999 | locus YER016W, strain bim1, active compounds read low 0.986 | locus YER110C, active compounds read low 1.02 | locus YER111C, strain swi4, active compounds read low 0.995 | locus YER155C, strain BEM2 (second series), active compounds read low 0.929 | locus YER155C, strain BEM2, active compounds read low 1 | locus YER167W, strain BCK2, active compounds read low 0.996 | locus YFR010W, strain ubp6, active compounds read low 0.964 | locus YGL078C, strain dbp3, active compounds read low 1.01 | locus YGL086W, strain mad1, active compounds read low 1 | locus YGL167C, strain pmr1, active compounds read low 0.961 | locus YGL173C, strain kem1, active compounds read low 0.97 | locus YGL227W, strain vid30, active compounds read low 0.986 | locus YGL240W, strain doc1, active compounds read low 0.945 | locus YGL248W, strain PDE1, active compounds read low 1 | locus YGL253W, strain hxk2, active compounds read low 1.01 | locus YGR078C, strain PAC10, active compounds read low 1.04 and 0.982 | locus YGR135W, strain pre9, active compounds read low 1.03 | locus YGR229C, strain SMI1, active compounds read low 1.02 | locus YGR252W, strain gcn5, active compounds read low 0.967 | locus YHR013C, strain ard1, active compounds read low 0.985 | locus YHR027C, strain rpn1, active compounds read low 0.979 | locus YHR030C, strain SLT2, active compounds read low 1.01 | locus YHR079C, strain IRE1 (second series), active compounds read low 1.02 | locus YHR094C, strain hxt1, active compounds read low 1.02 | locus YHR129C, strain ARP1, active compounds read low 1 | locus YHR142W, strain chs7, active compounds read low 1.02 | locus YHR200W, strain rpn10, active compounds read low 1.02 | locus YIL066C, strain RNR3, active compounds read low 1.02 | locus YIL073C, strain SPO22, active compounds read low 1.02 | locus YIL125W, strain kgd1, active compounds read low 1.01 | locus YIR030C, strain dcg1, active compounds read low 1.02 | locus YJL092W, strain hpr5, active compounds read low 0.976 | locus YJL095W, strain BCK1 (second series), active compounds read low 0.974 | locus YJL095W, strain BCK1, active compounds read low 1.04 | locus YJL115W, strain asf1, active compounds read low 0.971 | locus YJL129C, strain trk1, active compounds read low 0.979 | locus YJL134W, strain LCB3, active compounds read low 1.01 | locus YJL154C, strain vps35, active compounds read low 0.972 | locus YJL164C, strain tpk1, active compounds read low 1.03 | locus YJL166W, strain qcr8, active compounds read low 0.922 | locus YJL168C, strain set2, active compounds read low 1.02 | locus YJL187C, strain SWE1 (second series), active compounds read low 1.03
